Screens as filed in PubChem BioAssay.
PNC assembly inh: inhibitors of perinucleolar compartment assembly | PC3M PTB-GFP, PNC prevalence imaging, 16 h; stronger effect = lower value | activity change (PNC), negative = inhibition, % at 10 µM | hit rate 3.1% among 140,000;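 active = readout at or below -70, meaning at least 70% loss of cells showing the perinucleolar compartment, a nuclear body marking cancer cells; inconclusive = readout between -30 and a set limit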
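Read-out is percentage of cells bearing a perinucleolar compartment, from automated 20x imaging of fixed, Hoechst-stained PC3M PTB-GFP cells. Cells were seeded 4 h, then exposed 16 h to compound (23 nl of library stock) in duplicate plates.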
Lamin A splicing: LMNA splicing modulation | hit rate 0.01% among 200,000 | HeLa LMNA splicing GFP/RFP minigene ratio, 48 h | Potency, µM (top dose mostly 46.1 µM), most hits filed as inhibitors; active = well fitted inhibition curve with a large enough effect in the signal ratio, with a control signal flat, not every such curve was filed as active; inconclusive = small, poorly fitted or top-dose-only effect, or effect the other way, or a change in a side signal; the % refers to the signal ratio
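S3 HeLa cells stably expressing lamin A-EGFP splicing minigene plus DsRed2, 600 cells/well, 48 h compound exposure at 37C. Laser-scanning cytometry; analysed as GFP (500-530 nm)/RFP (575-640 nm) total intensity ratio; 0.5% DMSO vehicle.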
ALDH1A1 inh: blocks purified human ALDH1A1 activity. P00352. hit rate 7.3% among 220,000. AID 1030. Purified ALDH1A1, NADH fluorescence, propionaldehyde substrate. Potency, µM (doses to about 75.3 µM), hits mostly inhibitors
Target sequence (P00352 whole entry, looked up): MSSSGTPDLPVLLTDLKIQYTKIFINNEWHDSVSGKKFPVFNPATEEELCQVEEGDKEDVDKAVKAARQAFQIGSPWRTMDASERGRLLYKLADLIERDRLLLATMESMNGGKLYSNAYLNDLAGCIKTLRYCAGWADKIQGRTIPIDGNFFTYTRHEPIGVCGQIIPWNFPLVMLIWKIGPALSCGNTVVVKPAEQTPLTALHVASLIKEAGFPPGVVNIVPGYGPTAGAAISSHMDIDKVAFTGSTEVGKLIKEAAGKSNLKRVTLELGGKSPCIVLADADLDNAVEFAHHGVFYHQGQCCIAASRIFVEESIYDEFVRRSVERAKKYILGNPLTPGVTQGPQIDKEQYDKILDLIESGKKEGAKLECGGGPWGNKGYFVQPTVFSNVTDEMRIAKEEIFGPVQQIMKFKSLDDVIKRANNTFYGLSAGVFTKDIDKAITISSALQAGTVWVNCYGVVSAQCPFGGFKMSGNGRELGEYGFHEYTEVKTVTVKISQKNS
ALOX12 inhib: blocks human 12-lipoxygenase activity | P18054 | purified 12-hLO, xylenol orange hydroperoxide absorbance | Potency, µM (highest dose often 57.1 µM), actives largely listed as inhibitors | hit rate 0.12% among 150,000 | AID 1452; active = well fitted inhibition curve with a large enough effect; inconclusive = small, poorly fitted or top-dose-only effect; note: nearly all actives have a fitted effect of over 55% in size
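Purified human 12hLO (150 nM final) was preincubated with compounds for 15 min at room temperature in 25 mM Hepes pH 7.0, 0.01% Triton X-100, then reacted with 40 uM arachidonic acid for 30 min. Hydroperoxide was detected with ferrous iron/xylenol orange.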
HPGD inh: HPGD (human) dehydrogenase inhibition | P15428 | purified HPGD, NADH fluorescence kinetic, PGE2 substrate | Potency, µM, usual class: inhibitors | hit rate 4.3% among 150,000
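20 nM HPGD preincubated 15 min at room temperature with compound in 50 mM Tris-HCl pH 8, 0.01% Tween 20. Started with 1 mM NAD+ and 30 uM prostaglandin E2; NADH fluorescence (360/450 nm) read 5 times over 30-s intervals, last minus first.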
Hits are given with their value; i = inactive; ? = inconclusive; nt = no result shown; [ ] = remark or other dose. In the library only some 10% were active in any assay of this set; here they are far more common. Unless noted, calls come from the whole dose curve; as a rule, active = well fitted inhibition curve with a large enough effect (not every such curve was filed as active); inconclusive = small, poorly fitted or top-dose-only effect, or another doubt; inactive = no such curve, though single readings can be large or run the other way.

SMILES | PNC assembly inh | Lamin A splicing | ALDH1A1 inh | ALOX12 inhib | HPGD inh
Cc1ccccc1CNC(=O)c1cc2cc(S(=O)(=O)N3CCCCC3)ccc2n1C | nt | i | nt | nt | nt
CC(C)(C)Cc1nnc(NS(=O)(=O)Cc2ccccc2)s1 | i | i | 25µM | i | i
COc1cc(C2C(=O)N(C3CCCCC3)CC(=O)N2CCc2ccccc2)ccc1OC(C)C (stereo unspecified) | nt | i | nt | nt | nt
CCOc1ccccc1OCc1nn2c(COc3ccccc3)nnc2s1 | i | i | 7.9µM | i | 11µM
CC(C)(C)c1ccc(-c2nn(CCC#N)cc2/C=N/O)cc1 | nt | i | i | nt | nt
Cc1ccc(NC2CC(=O)N(c3ccc(C)cc3)C2=O)cc1 (stereo unspecified) | i | i | i | i | i
CC(=O)c1ccc(NC(=O)CSc2nccn2Cc2ccc3c(c2)OCO3)cc1 | nt | i | nt | nt | nt
NCCS(=O)O | nt | ? | i | i | i
COc1ccc(-c2cc(C(F)F)nn2-c2ccc(S(N)(=O)=O)cc2)cc1F | nt | i | i | i | i
O=C(NCCc1c[nH]c2ccccc12)C1CCN(c2nnc(N3CCCC3=O)s2)CC1 | i | i | 0.316µM | i | i
Cc1oc2ccc(O)c(CN3CCOCC3)c2c1C(C)O (stereo unspecified) | ? | i | 7.1µM | i | i
CCOC(=O)C1=C(N)OC2=C(C(=O)CCC2)C1c1cccnc1 (stereo unspecified) | -119.6 | i | i | i | i
COc1ccc(NC(=O)CSc2nc3c(c(=O)n2-c2ccccc2OC)SCC3)cc1 | i | i | 11µM | i | i
CC(C)OC(=O)C(=O)NNc1ccccc1 | i | i | i | i | i
COCC(=O)Nc1nc(-c2ccccc2)ns1 | i | i | i | i | i
C=CCNC(=O)CCCc1ccccc1 | i | i | i | i | i
COc1ccc(C(=O)N2CCC3(CC2)CCN(c2ccncc2)CC3)cc1 | nt | nt | i | i | i
CCOc1cc(C(=O)Nc2ccc3nc(Nc4cccc(Cl)c4)cc(C)c3c2)cc(OCC)c1OCC | nt | i | nt | nt | nt
CSc1nsc(N/N=C/c2ccc3c(c2)OCO3)c1C#N | nt | i[9.22 µM] | i | nt | nt
Cc1ccc(/C=C/C(=O)N2CC(C)CC(C)C2)o1 (stereo unspecified) | i | ? | 10µM | i | ?
O=C(O)c1cccc(-n2cccc2/C=C2/NC(=O)N(Cc3ccccc3F)C2=O)c1 | nt | nt | 14.1µM | nt | nt
COc1ccc(OC)c(NC(=O)c2cnn(-c3ccc(C)cc3)c2C2CCNCC2)c1 | nt | i | nt | nt | nt
COc1cc(/C=N/NC(=O)CC2(C)OCCCO2)ccc1OCc1ccccc1 | i | i | 11µM | i | ?
O=C(NCc1ccccc1)c1ccccc1Br | nt | nt | i | nt | nt
CC(C)Oc1ccc(C2C(C(=O)c3ccco3)=C(O)C(=O)N2Cc2cccnc2)cc1 (stereo unspecified) | i | i | i | i | i
SMILES | PNC assembly inh | Lamin A splicing | ALDH1A1 inh | ALOX12 inhib | HPGD inh
CCOC(=O)CNCCC(=O)c1ccc(Br)cc1 | i | i | 0.28µM | i | ?
O=C(Nc1ccc(S(=O)(=O)N2CCc3ccccc32)cc1)c1ccc2c(c1)OCO2 | ? | ? | 18µM | i | i
CCS(=O)(=O)N1CC(=O)N(c2cccc(Cl)c2)C(C)(C(=O)NC2CCCCCC2)C1 (stereo unspecified) | nt | i | nt | nt | nt
CCOc1ccc(NC(=O)C2CCN(C(=O)NCc3ccccc3)CC2)cc1 | ? | i | i | i | i
COc1ccc(N2COC3c4cccc5cccc(c45)C32)cc1 (stereo unspecified) | i | ? | 18.9µM | i | i
O=C(Nc1ccc(Cl)c(Cl)c1)N1CCSC1c1ccco1 (stereo unspecified) | i | ? | 5.01µM | ? | 22.4µM
Cc1ccc2cc(C(c3nnnn3C3CCCC3)N3CCN(c4ccccc4)CC3)c(=O)[nH]c2c1 (stereo unspecified) | i | i | 8.9µM | i | i
CC1CCC(C(C)C)C(O)C1 (stereo unspecified) | nt | i | i | i[0.00818 µM] | i
Cc1c(C(=O)Nc2ccc(C(=O)O)cc2)nnn1-c1ccccc1 | nt | i | nt | nt | nt
CCOC(=O)C(CSCC(=O)c1ccc(Cl)cc1Cl)NC(=O)OC(C)(C)C (stereo unspecified) | i | i | 7.94µM | ? | ?
O=C(CN1CCCCC1)NCC1(c2ccccc2)CCCC1 | nt | ? | i | nt | nt
CCOc1ccc(Br)cc1S(=O)(=O)Nc1ccc(N2CCOCC2)cc1 | i | ? | i | i | i
Cc1ccccc1OCC(O)Cn1c(SC(C)C)nc2c1c(=O)[nH]c(=O)n2C (stereo unspecified) | ? | i | 7.1µM | i | 14µM
CCOC(=O)Cn1c(=O)oc2cc(S(=O)(=O)Nc3cc(OCC)ccc3OCC)ccc21 | i | i | i | i | i
Cc1cccc(CNc2cc(-c3ccccc3CN(C)C)ncn2)c1 | nt | ? | i | i | i
COc1cc(C)c(NC(=S)Nc2ccc(Cl)c(Cl)c2)cc1OC | ? | ? | 8.91µM | ? | 15.8µM
COc1ccc(OC)c(S(=O)(=O)N2CCC(C(=O)NC(C)c3ccccc3)CC2)c1 (stereo unspecified) | i | ? | i | i | i
[S-]C(=Nc1ccc(Cl)cc1)N[n+]1ccccc1 | i | ? | i | i | 6.31µM
CSCCC1C(=O)OC2(C)CC(C)(C)NC(=S)N12 (stereo unspecified) | -100.0 | i | i | i | i
COc1cc(NC(=O)c2ccccc2Cl)c(OC)cc1NC(=O)CN1CCOCC1 | -90 | i | i | i | i
